Screening data deposited in PubChem BioAssay by National Center for Advancing Translational Sciences (NCATS).
Hits are enriched below; roughly 7.3% of the tested compounds scored in any of these assays.
VACV mCherry inh: qHTS for Stage-Specific Inhibitors of Vaccinia Orthopoxvirus: mCherry Reporter Primary qHTS; actives 0.63% (n = 310,000); Potency, µM (titrated, usually from 36.5 µM), for inactives: at the highest dose activity change, negative = inhibition, most hits filed as inhibitors; AID 720579, 2013; Vaccinia virus mCherry reporter infection, fluorescence; calls by dose curve; tested in A549 cells; also: potency is read from the fitted curve at half-maximal effect; nearly all actives have a fitted effect of over 35% in size
HCMV antiviral: qHTS Assay for inhibitors of the human cytomegalovirus (HCMV); actives 4.5% (n = 410,000); HFF cells, HCMV-luciferase reporter, 72 h; active compounds read low; AID 1259415, 2018; activity change, negative = inhibition, % at 57.5 µM; in the data active = activity change below about -60%; inconclusive = no clear call, values can overlap the other calls; inactive = above about -39%
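After 16 h attachment at 37C, HFF cells received test compound and HCMV-luciferase (1 PFU/cell); reporter luminescence read 72 h later, data normalized against buffer-only and known inhibitor Salinomycin.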
FMDV inh: High Throughput Screening for Foot and Mouth Disease Virus Antivirals; actives 1.2% (n = 410,000); FMDV antiviral cell-based qHTS; Potency, µM (titrated, usually from 57.9 µM), inactives show at the top dose activity change, negative = inhibition, hits mostly inhibitors; calls by dose curve; tested in HEK293T cells; also: read-out not given here; potency is read from the fitted curve at half-maximal effect; nearly all actives have a fitted effect of over 45% in size
HCV inhibitor: qHTS Assay for Inhibitors of Hepatitis C Virus (HCV); Huh7.5.1 HCVcc-Cre infection, luciferase reporter, 44 h; Potency, µM (doses to about 41.8 µM), for inactives: top-dose activity change, negative = inhibition, most hits filed as inhibitors; actives 3.4% (n = 340,000); active = well fitted inhibition curve with a large enough effect; inconclusive = small, poorly fitted or top-dose-only effect, or another doubt; inactive = no such curve, though single readings can be large or run the other way; also: potency is read from the fitted curve at half-maximal effect
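HCVcc-Cre virus at an moi near 0.5 was added right after compound to cells cultured 4 h from seeding (1,000 cells/well). Luciferase activity was determined 44 h later, 15 min after substrate addition at RT.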
Vaccinia Venus: qHTS for Stage-Specific Inhibitors of Vaccinia Orthopoxvirus: Venus Reporter Primary qHTS; AID 720580, 2013; actives 0.46% (n = 330,000); Vaccinia virus Venus reporter expression, fluorescence; Potency, µM (titrated, usually from 36.5 µM), for the others: at the highest dose activity change, negative = inhibition, usual class: inhibitors; calls by dose curve; tested in A549 cells; also: potency is read from the fitted curve at half-maximal effect; nearly all actives have a fitted effect of over 30% in size
* = called active by the depositor; i = inactive; ? = inconclusive; · = not tested or not shown; ! = not confirmed by another sample; [ ] = remark or other dose. % is scaled to controls: 0 for no effect and ±100 for the full control effect.

SMILES	VACV mCherry inh	HCMV antiviral	FMDV inh	HCV inhibitor	Vaccinia Venus
c1ccc2nc3c(cc2c1)CCCC3	i	·	·	·	7%
CC1=NNC(=O)/C1=C\c1cn(-c2ccccc2)nc1-c1cccs1	·	-100*	10µM*	?	·
Cc1c(CCOC(=O)C2C3CC4CC(C3)CC2C4)sc[n+]1CC(=O)c1ccc(Br)cc1 (configuration not stated)	·	-103*!	?	?	?
Cc1cc(NC(=O)c2cc(-c3ccccc3C)nc3ccccc23)no1	-10%	-74*	-9%	-6%	-5%
CC/C=C/CC(=O)N[C@@H](c1ccccc1)[C@@H](O)C(=O)O[C@H]1C[C@@]2(O)[C@@H](OC(=O)c3ccccc3)C3[C@](C)(C(=O)[C@H](OC(C)=O)C(=C1C)C2(C)C)[C@@H](O)C[C@H]1OC[C@@]31OC(C)=O (some centres not stated)	-9%	-91*	0%	-27%	?
c1coc(C2Nc3ccccc3-c3nc4ccccc4n32)c1 (configuration not stated)	?	36	10%	13µM*	?
COc1ccc(/C=C/C(=O)Nc2ccccc2C(=O)O)cc1	-5%	-3	-23%	5%	-5%
COc1ccc(/C=C/C(=O)Nc2ccc(-n3nncc3-c3ccccc3)cc2)cc1OC	-6%	?	-8%	13µM*	-24%
Cn1nc(C(F)(F)F)c2cc(C(=O)Nc3ccc(C(F)(F)F)cc3)sc21	i	-106*	?	?	-16%
O=C(/C=C\c1ccco1)Nc1cc([N+](=O)[O-])ccc1F	?	-87*	-6%	3%	?
O=C(N/N=C/c1ccc(Sc2nc3ccccc3[nH]2)o1)c1ccncc1	-2%	?	-21%	10%	-9%
Cn1c(=O)c2c(nc(NCc3ccco3)n2Cc2ccccc2Cl)n(C)c1=O	·	-31	?	?	-20%
Cc1ccc(-c2nn(-c3ccccc3)cc2/C=C/C(=O)Nc2nccs2)cc1	-10%	0	-2%	?	-27%
Cc1cccc(C)c1NC(=O)C(c1ccccc1)N1CCN(c2ccc(C(F)(F)F)cn2)CC1 (configuration not stated)	10%	-8	-16%	·	2%
O=C(NCc1ccccc1)Nc1cccn(Cc2c(F)cccc2Cl)c1=O	·	-74*	?	?	·
C=CCC(O)(CCN1CCCCC1)c1ccccc1 (configuration not stated)	·	6	-29%	-6%	-15%
Cc1nc(SCc2nc3ccccc3[nH]2)c2oc3ccccc3c2n1	·	-16	?	25µM*	-19%
C=C1[C@@H](O)[C@H](Cc2ccccc2)N(Cc2ccccc2Br)S1(=O)=O	10µM*	33	18µM*	23%[8.37 µM]	10µM*
CCCCNC(=O)c1cc(-c2ccc(OC)cc2)nc2n[nH]c(-c3cccc([N+](=O)[O-])c3)c12	-23%	?	-21%	·	-14%
CCOC(=O)c1c(CSc2ccccc2)n(C)c2cc(Br)c(OCC(O)CNC(CO)(CO)CO)cc12 (configuration not stated)	-25%	-63*	-15%	?	?
CC(NC(=O)CNC(=O)c1ccco1)c1ccccc1 (configuration not stated)	-1%	-2	-1%	12%	-11%
O=c1[nH]c2ccccc2n1C1CCN(C(c2cc3ccccc3o2)c2nnnn2Cc2ccccc2)CC1 (configuration not stated)	?	-101*	?	·	?
CCc1ccccc1CC1CN(Cc2ccccc2)Cc2ccccc2N1c1ccc(OC)cc1 (configuration not stated)	i	13	-19%	·	-2%
CCc1cccc(NC(=O)C(Cc2ccccc2)n2cccc2)c1 (configuration not stated)	-4%	-20	4%	·	-2%
CC(=O)c1ccc(N2CCN(S(=O)(=O)c3ccc4c(c3)CC(=O)N4)CC2)cc1	15%	9	-8%	-5%	1%
COc1ccc2c(c1)c(=O)c(C(=O)c1ccc(C)cc1)cn2Cc1ccccc1F	-26%	-69*	-27%	·	-24%
COC(=O)C[C@H]1C=C[C@@H](NC(=O)c2ccncc2)[C@@H](CO)O1	-14%	-14	-11%	·	1%
COc1ccc2c(c1)c(C(C)=O)c(C)n2CCc1ccccc1	·	-91*	14µM*	?	·
COc1cccc(/C=N/Nc2ccc([N+](=O)[O-])cn2)c1O	1.1µM*	-98*	?	1.1µM*	?
